The values below come from PMC6212790, “How bacterial xenogeneic silencer rok distinguishes foreign from self DNA in its resident genome”.

The full ranking holds about 33,000 sequences; the median of “e-score” is about -0.037, and the highest 2% start at about 0.34. The list comes from a sample in which the highest values are over-represented; it also holds similar and randomly drawn sequences.

This assay concerns the target T1, GST-Rok (full length) (Bacillus subtilis subsp. subtilis str. …, UniProt O34857 1-191).
T1 sequence: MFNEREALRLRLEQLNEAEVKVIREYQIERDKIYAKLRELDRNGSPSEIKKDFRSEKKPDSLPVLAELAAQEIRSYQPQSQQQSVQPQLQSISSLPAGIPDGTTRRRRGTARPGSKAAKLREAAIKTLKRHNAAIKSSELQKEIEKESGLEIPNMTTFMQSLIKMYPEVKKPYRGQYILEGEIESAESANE
Nature of the assay: protein binding microarray; Rok is a gene silencer of Bacillus subtilis; high values mean tight binding. The conditions noted are these: protein: recombinant; tags: GST (pTH5325, pDEST15-Magic modified); dsDNA, one strand shown. The essentials: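 Each has a 25-mer constant primer and a 35-mer variable part from a de Bruijn sequence of order 10, covering every non-palindromic 8-mer at least 32 times (palindromic 16). Preference for each 8-mer is given as a rank-based, unitless enrichment score (E-score). Its range runs from 0.5 (most favored) to −0.5 (most disfavored).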
In the case of ACACTACT, the binding signal came to 0.236 E-score.
For the sequence TCACGTGA, the binding signal is -0.0446 E-score.
To CTAATCGA belongs 0.122 E-score; to CGTAATAA, 0.27 E-score.
The same measure for CGAATATA: 0.321 E-score.
As to AGATAGAA, the binding signal was 0.26 E-score.
As to CTACCTAC, the binding signal is 0.346 E-score.
With GGTAGAGA, the binding signal was 0.0752 E-score.
The same measure for AATACTGA: 0.188 E-score; for GCCCACTA: 0.00538 E-score.
On to GAACTTCA, for which the binding signal was 0.0379 E-score.
To CTTATAGA belongs 0.112 E-score.
To ATCTATAG belongs 0.313 E-score.
In the case of AATAGCTG, the binding signal was 0.206 E-score.
To CACAAAAC belongs 0.0504 E-score.
On to ATAGTATC, for which the binding signal came out at 0.321 E-score.
To ACTAATAT belongs 0.385 E-score; to AGCCCGTG, -0.00226 E-score; to CGAGTAGA, 0.0915 E-score.
To ATGCATTG belongs 0.0725 E-score; to AGCTACTA, 0.291 E-score; to ATTTTCTG, -0.139 E-score.
To CAAATACC belongs 0.126 E-score.
For the sequence TGATATAA, the binding signal is 0.371 E-score.
Turning to AGCCCTAA, the binding signal worked out at -0.164 E-score.
With CGTAGTAA, the binding signal amounted to 0.198 E-score.
For ACATCTCG, the binding signal was found to be -0.0379 E-score.
Regarding ATTGATCA, the binding signal is 0.101 E-score.
Consider ATACATAG, for which the binding signal came to 0.391 E-score.
To ACCAATCC belongs 0.0382 E-score.
As to AATAGTTA, the binding signal stood at 0.372 E-score.
Take ACTGTGGA: the binding signal was -0.123 E-score.
To CTACTTTA belongs 0.31 E-score; to AGTGATAA, 0.145 E-score.
The same measure for CATGTACA: 0.317 E-score; for ACGAACCA: 0.000876 E-score.
To ATAGGTCA belongs 0.156 E-score; to AGCGTACT, 0.0975 E-score.
On to CCTACCAC, for which the binding signal turned out to be 0.224 E-score.
Consider AACTACAT, for which the binding signal amounted to 0.419 E-score.
Consider CTGTAGAC, for which the binding signal is 0.117 E-score.
The same measure for AGTGACAG: -0.0878 E-score.
To TCTAACAA belongs 0.0589 E-score; to AATATAGA, 0.365 E-score; to ATACTACG, 0.339 E-score.
As to CAATAATC, the binding signal was 0.0735 E-score.
In the case of GTCGCTAA, the binding signal is 0.16 E-score.
AATTATCG: the binding signal was 0.217 E-score.
The same measure for AAAGAATA: 0.138 E-score.
CTGTACAA: the binding signal turned out to be 0.0838 E-score.
Regarding AATTCGTA, the binding signal stood at 0.263 E-score.
To ATATAGCC belongs -0.000533 E-score; to ATCAGCAA, -0.0224 E-score; to ACATAAAC, 0.257 E-score.
To GCAGTCTA belongs 0.0175 E-score.
For ATATTAAA, the binding signal came out at 0.377 E-score.
Regarding ATATAAAA, the binding signal came to 0.288 E-score.
To CAAAAAGA belongs -0.0731 E-score; to ACTAATTC, 0.359 E-score.
To AAATTATG belongs 0.215 E-score; to AGCTGCTC, -0.187 E-score; to AAATAGCT, 0.379 E-score.
Regarding GATACCTA, the binding signal was 0.34 E-score.
To GATATACC belongs 0.291 E-score; to ATACCGAC, 0.0836 E-score.
GGTATTTA: the binding signal was determined as 0.356 E-score.
GGAATTAA: the binding signal is 0.111 E-score.
With AGCAAAAG, the binding signal came out at -0.151 E-score.
With GGTCGTAA, the binding signal is 0.0357 E-score.
The same measure for TATAACGA: 0.245 E-score.
To AGATTAAG belongs 0.135 E-score; to AACCACGT, -0.0233 E-score.
The same measure for ATCTATTG: 0.282 E-score.
